# From the supplement of paper PMC6555819
# What was measured:
# Test in all cases: PBM binding z-score (relative to random genomic background probes); higher = stronger binding; sequences stand for … in GC…GCGATTGACAGCGTAGAATGAAGG
# [1] = system: PPARg:RXRa DBDmut IVT, anti-RXR (DBD mutation: RXRa K156A/R161A, NR concentration 270 nM, RXRa partner concentration 90 nM)
# Outline: (§1)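 Binding buffer was PBS pH 7.4 with 2% milk, 0.02% Triton X-100, 1 mM DTT, 0.2 mg/mL BSA and 0.4 mg/ml salmon testes DNA. In it, ligand-free nuclear receptor dimers were incubated 1 h on custom Agilent 4×180K protein-binding microarrays carrying double-stranded probes. Antibodies against each partner (one per run) detected binding, and z-scores were calculated against random background probes after regression normalization of scanned fluorescence.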
# [2] = system: PPARg:RXRa IVT, anti-PPARg (NR concentration 270 nM, RXRa partner concentration 90 nM)
# Outline: as §1
# [3] = system: PPARg DBDmut:RXRa IVT, anti-PPARg (DBD mutation: PPARg1 K132A/R137A, NR concentration 270 nM, RXRa partner concentration 90 nM)
# Outline: as §1
# [4] = system: PPARg DBDmut IVT, anti-PPARg (DBD mutation: PPARg1 K132A/R137A, NR concentration 270 nM)
# Outline: as §1
# [5] = system: PPARg homodimer (NR concentration 180 nM)
# Outline: as §1
# [6] = system: PXR:RXRa (NR concentration 270 nM, RXRa partner concentration 90 nM)
# Outline: as §1
# [7] = system: PXR homodimer (NR concentration 270 nM)
# Outline: as §1
# [8] = system: RARa:RXR (NR concentration 270 nM, RXRa partner concentration 90 nM)
# Outline: as §1
# [9] = system: RARa homodimer (NR concentration 270 nM)
# Outline: as §1
# [10] = system: RARb:RXRa (NR concentration 270 nM, RXRa partner concentration 90 nM)
# Outline: as §1
# [11] = system: RARb homodimer (NR concentration 270 nM)
# Outline: as §1
# [12] = system: RARg:RXRa (NR concentration 270 nM, RXRa partner concentration 90 nM)
# Outline: as §1
# [13] = system: RARg homodimer (NR concentration 270 nM)
# Outline: as §1
# [14] = system: RXRa DBDmut IVT, anti-RXR (DBD mutation: RXRa K156A/R161A, NR concentration 90 nM)
# Outline: as §1
# [15] = system: RXRa homodimer (NR concentration 180 nM)
# Outline: as §1
# [16] = system: THRa:RXRa (NR concentration 90 nM, RXRa partner concentration 90 nM)
# Outline: as §1
# [17] = system: THRa homodimer (NR concentration 90 nM)
# Outline: as §1
# [18] = system: VDR homodimer (NR concentration 270 nM)
# Outline: as §1
Sequence,PBM binding z-score [1],PBM binding z-score [2],PBM binding z-score [3],PBM binding z-score [4],PBM binding z-score [5],PBM binding z-score [6],PBM binding z-score [7],PBM binding z-score [8],PBM binding z-score [9],PBM binding z-score [10],PBM binding z-score [11],PBM binding z-score [12],PBM binding z-score [13],PBM binding z-score [14],PBM binding z-score [15],PBM binding z-score [16],PBM binding z-score [17],PBM binding z-score [18]
TCTGCAAGGTCAACGATGGTCAGCTAATCTGCTA,3.02,3.91,-0.02,-0.552,2.84,4.57,0.31,4.65,0.319,5.27,4.58,6.12,6.75,2.83,5.75,4.24,2.36,1.62
CTTCGGAGGACAGAAGGTCAGAGCTGTCCGCTTT,0.227,0.203,-0.826,-2.02,1.51,1.56,-0.691,2.18,-0.152,3.17,3.32,3.58,3.53,-0.00556,2.14,2.31,-0.137,-0.0466
CAAACTAGGTGACGAAAGGTCAAAGTCGAATGAC,8.02,7.93,1.7,2.14,4.87,5.93,1.38,6.62,1.88,4.82,4.9,6.2,6.26,1.41,7.46,4.22,1.33,2.22
GGAACGAGGGAAAAGTTGATAGCATCTGTCGACG,-0.174,0.0196,-0.986,-1.13,-0.562,-0.557,-0.343,-0.659,-0.0387,-0.212,-0.745,-0.112,0.0748,-0.319,-0.0103,-0.553,-1.15,-0.433
CAAACTAGGTCAAGGACAAAGTCGGTTTGTGCCA,8.57,8.47,0.998,1.42,2.03,1.6,0.0226,1.91,-0.478,4.15,3.2,3.97,4.91,1.39,2.52,3.58,2.25,0.988
TCTTGTAGATCAAGCAGCTTAAGAAAGCCTGAGT,1.1,0.213,-0.268,-0.032,0.0501,-0.0224,-0.129,-0.209,-0.515,-0.253,-0.672,-0.336,-0.59,0.402,-0.293,-0.48,-0.676,-0.394
TAGCCTAGGTCAGAACGGGCCAGTATACGCTATA,0.749,1.5,-0.735,-1.15,0.155,0.457,-0.462,0.873,-0.513,2.75,1.79,2.22,2.92,-0.315,1.19,2.46,-0.361,-0.307
TCTAGTTGGACAAAGGTCACACACTCGAAATGCG,2.65,5.02,0.884,1.01,4.09,5.7,1.81,6.59,2.98,5.11,5.06,6.62,5.93,1.75,7.13,4.12,1.8,2.24
ATCTCTAGGTAAGACTCAGATCAGTGAAGAACGC,1.51,1.26,-0.0293,0.583,0.669,-0.381,0.314,-0.0698,1.46,-0.146,-0.0502,0.253,0.295,0.0225,0.0293,0.242,0.333,0.414
ATCGAAAGGTCGAGGCGAGTATAGAGAAAGGGAA,0.108,1.14,0.481,0.208,0.98,2.11,0.0659,2.71,0.203,3.86,1.95,3.9,3.91,0.625,4.19,1.83,-0.512,0.276
CCTAGCAGGCCAGGGTCACTCCAGCATTTCGCTT,0.422,1.18,-1.53,-1.63,1.15,2.12,-0.229,2.93,0.279,2.47,2.7,2.61,2.18,0.578,2.86,2.61,1.02,1.64
TCGAGTAGGTTAGACGGGGCATTCAGCCAACATA,2.22,0.996,-0.111,0.319,-0.139,-0.0359,-0.369,-0.135,-0.49,0.612,0.538,0.307,0.0787,0.0493,0.305,0.812,-0.51,-0.0872
CCTAGTTGGTCAAAGTCACACACGCTATAGGTAC,1.7,1.52,0.647,0.822,1.59,0.0775,0.736,0.303,1.44,1.42,1.28,0.912,1.23,0.833,0.561,0.212,0.467,0.811
ATCGAAAGGTCGAGGTCAGTATAGAGAAAGGGAA,0.84,3.1,1.71,1.29,3.42,4.33,1.7,4.81,2.18,5.1,4.73,5.69,6.16,2.01,5.46,3.84,1.93,2.73
GCATATTGGTAATACAAGGTGAAAGTCCGATTGT,0.078,0.938,1.13,0.842,0.326,0.0953,0.0473,0.645,-0.0157,0.266,0.603,0.0948,0.327,0.349,0.367,2.39,1,-0.108
ATACCAAGGTGATCGTGAGGTCGTTGAAACTAAC,0.647,1.34,0.138,0.0797,1.05,3.33,1.61,2.57,0.829,1.7,2.04,2.53,1.34,0.72,1.98,3.84,3.02,3.25
TATACAGGGTCAACGGCCAGAGTACGAATGTCGA,2.91,4.6,4.74,3.03,4.05,3.93,0.74,5.15,1.33,4.52,3.43,5.83,5.47,2.75,6.28,3.46,1.05,2.95
CCTAGTTGGTCATGAGGTCACACACCGGATATGA,2.85,4.41,1.13,0.4,4.56,5.34,2.23,5.4,2.94,4.14,4.66,5.3,4.46,2,5.17,4.72,5.35,4.1
CGTTCAAGGTCAAGGTCAGTGAAAGAGACTCGAA,4.65,5.44,0.946,1.3,3.58,5.02,1.3,5.02,1.49,5.9,5.27,6.92,7.85,3.86,6.6,4.48,4.1,3.59
CCGACTGGGGTAAAGGTTACCATACTCAGTACGA,3.8,5.39,0.251,0.0634,1.25,1.93,-0.316,3.23,0.475,2.02,1.83,2.51,1.44,0.246,3.27,2.05,-0.0216,0.207
AGTCAAAGTTCATCTAGTTAACGTAAGATATGCT,0.113,2.78,1.61,1.25,3.6,5.26,9.11,3.45,2.15,4.85,3.73,5.37,5.78,4.8,4.19,2.13,-0.607,5.21
TCATATAGGTAAAAGGTGACAGTCGGTGTGGTAA,5.71,5.54,2.29,1.71,1.76,1.36,1.05,2.14,1.41,1.7,1.71,1.48,0.836,1.66,2.28,1.4,0.394,0.0898
CGAACTAGGTCATCCAGGACAGTGAATACATTGA,8.1,8.47,3.54,2.16,1.36,2.06,1.61,2.38,0.896,3.91,3.06,4.04,4.85,2.52,2.79,3.59,1.84,1.96
CCGACTGGGGCATAATGTTACCATAAGCCAGCCC,2.47,2.12,-0.872,-0.687,0.105,-0.537,-0.468,-0.283,-0.0507,0.133,-0.153,0.0195,0.3,-0.127,0.021,-0.493,-0.413,-0.295
TCTATTAGTTGATTAGGGCAACGGAAACAGCGGA,2.04,1.27,0.436,0.954,0.288,0.192,0.475,0.276,0.743,0.963,0.377,0.729,0.882,0.972,0.448,0.578,0.239,0.264
GCGAGTGGGGCATCAGCAGGTTACCATAACTTAA,3.22,2.59,-0.589,-0.427,0.496,0.25,-0.251,0.531,-0.613,0.812,0.915,1.05,0.378,-0.215,0.32,0.958,0.127,-0.291
CGAATGAGGGCATGAGTTGATAGCAAATGCCGAT,4,3.15,0.455,-0.417,0.0655,0.525,0.166,0.61,-0.437,1.8,0.499,1.14,1.58,2.3,1.03,1.83,0.345,1.33
ATCTCTAGGTAAAGATAGTTAAGTGAATGCAAAT,1.79,1.42,0.229,1.6,0.449,-0.33,0.0795,-0.0694,0.927,-0.0166,-0.639,0.108,0.448,-0.348,-0.199,0.104,-0.211,-0.177
TGTCAAAGTTCAACGGTAACGTAAGTATCCACAC,0.0114,4.34,1.07,1.67,3.02,4.77,3.78,4.08,1.62,5.03,3.79,5.69,6.35,4.26,5.2,1.98,-0.415,3.5
